# Data reported in PMC7862700, “An all-to-all approach to the identification of sequence-specific readers for epigenetic DNA modifications on cytosine”.
# Assays:
# Experiment in all cases: DAPPL (digital affinity profiling via proximity ligation, sequencing); 10 mM Tris-HCl pH 7.5, 50 mM NaCl, 1 mM DTT, 4% glycerol, room temperature, 30 min; GST-TFs on glutathione beads, 16-mer random dsDNA library, 0.1% formaldehyde crosslink after washing; high values mean tight binding
# FEV = molecular target: T1, FEV (Homo sapiens, UniProt Q99581 1-238); conditions: protein: recombinant; tags: N-terminal GST; dsDNA, one strand shown
# T1 sequence: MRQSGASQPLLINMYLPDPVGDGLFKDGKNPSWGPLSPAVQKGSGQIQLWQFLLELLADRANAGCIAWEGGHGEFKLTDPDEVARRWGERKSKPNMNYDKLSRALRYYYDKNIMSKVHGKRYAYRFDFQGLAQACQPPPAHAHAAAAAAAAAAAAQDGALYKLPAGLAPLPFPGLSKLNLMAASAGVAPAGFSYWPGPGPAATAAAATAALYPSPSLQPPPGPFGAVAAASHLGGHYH
# In short: (§1)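 Pools of DNA-barcoded human transcription factors, expressed in yeast as GST fusions on glutathione beads and combined with a tag-only sample, were incubated with 200 nmole of a 16-mer random double-stranded DNA library. Incubation took 30 min at room temperature in Tris/NaCl/DTT/glycerol buffer and was followed by washing, 0.1% formaldehyde crosslinking, proximity ligation (BsaI/T4 ligase, 1 h, 37 °C), PCR amplification and sequencing on an Illumina NextSeq500. Binding signal is the ratio of a hexamer's read frequency for a factor to its frequency for the tag-only sample.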
# ETV5 = ETV5 (Homo sapiens, UniProt P41161 1-510); conditions: protein: recombinant; tags: N-terminal GST; dsDNA, one strand shown
# In short: as §1
# HSF1 = HSF1 (Homo sapiens, UniProt Q00613 1-529); conditions: protein: recombinant; tags: N-terminal GST; chain copies: 3; dsDNA, one strand shown
# In short: as §1
# SPIC = molecular target: T2, SPIC (Homo sapiens, UniProt Q8N5J4 1-248); conditions: protein: recombinant; tags: N-terminal GST; dsDNA, one strand shown
# T2 sequence: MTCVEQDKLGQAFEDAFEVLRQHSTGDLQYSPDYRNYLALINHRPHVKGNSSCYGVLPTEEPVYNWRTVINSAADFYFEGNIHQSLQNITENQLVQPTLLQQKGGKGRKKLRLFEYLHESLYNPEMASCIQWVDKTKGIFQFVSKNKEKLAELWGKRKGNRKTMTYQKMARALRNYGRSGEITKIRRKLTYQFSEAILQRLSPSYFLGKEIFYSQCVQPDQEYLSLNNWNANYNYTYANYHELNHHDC
# In short: as §1
# ELF4 = ELF4 (Homo sapiens, UniProt Q99607 1-663); conditions: protein: recombinant; tags: N-terminal GST; dsDNA, one strand shown
# In short: as §1
# ELK4 = molecular target: T3, ELK4 (Homo sapiens, UniProt P28324-2 1-405); conditions: protein: recombinant; tags: N-terminal GST; dsDNA, one strand shown
# T3 sequence: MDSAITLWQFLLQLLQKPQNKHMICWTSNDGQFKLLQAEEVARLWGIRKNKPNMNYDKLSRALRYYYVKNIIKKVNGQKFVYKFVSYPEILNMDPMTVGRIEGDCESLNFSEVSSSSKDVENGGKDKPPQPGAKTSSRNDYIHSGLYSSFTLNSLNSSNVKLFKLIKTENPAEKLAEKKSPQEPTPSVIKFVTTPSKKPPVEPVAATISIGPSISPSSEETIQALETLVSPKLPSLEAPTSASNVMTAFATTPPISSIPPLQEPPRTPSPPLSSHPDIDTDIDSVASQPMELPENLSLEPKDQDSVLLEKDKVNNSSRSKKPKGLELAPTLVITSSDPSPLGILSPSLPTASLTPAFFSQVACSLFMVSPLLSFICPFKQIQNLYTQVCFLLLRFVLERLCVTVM
# In short: as §1
# ETV2 = molecular target: T4, ETV2 (Homo sapiens, UniProt O00321 1-342); conditions: protein: recombinant; tags: N-terminal GST; dsDNA, one strand shown
# T4 sequence: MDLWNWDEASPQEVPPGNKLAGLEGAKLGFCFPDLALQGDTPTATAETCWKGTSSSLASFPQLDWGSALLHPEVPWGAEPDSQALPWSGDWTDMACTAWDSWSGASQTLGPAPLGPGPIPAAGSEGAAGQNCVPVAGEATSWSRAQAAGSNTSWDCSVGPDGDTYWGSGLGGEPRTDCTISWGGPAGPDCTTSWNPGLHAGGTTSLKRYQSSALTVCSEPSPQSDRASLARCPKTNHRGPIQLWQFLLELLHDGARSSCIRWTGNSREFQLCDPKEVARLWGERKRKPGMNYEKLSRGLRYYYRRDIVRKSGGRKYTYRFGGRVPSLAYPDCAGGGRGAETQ
# In short: as §1
# ELF3 = molecular target: T5, ELF3 (Homo sapiens, UniProt P78545 1-371); conditions: protein: recombinant; tags: N-terminal GST; dsDNA, one strand shown
# T5 sequence: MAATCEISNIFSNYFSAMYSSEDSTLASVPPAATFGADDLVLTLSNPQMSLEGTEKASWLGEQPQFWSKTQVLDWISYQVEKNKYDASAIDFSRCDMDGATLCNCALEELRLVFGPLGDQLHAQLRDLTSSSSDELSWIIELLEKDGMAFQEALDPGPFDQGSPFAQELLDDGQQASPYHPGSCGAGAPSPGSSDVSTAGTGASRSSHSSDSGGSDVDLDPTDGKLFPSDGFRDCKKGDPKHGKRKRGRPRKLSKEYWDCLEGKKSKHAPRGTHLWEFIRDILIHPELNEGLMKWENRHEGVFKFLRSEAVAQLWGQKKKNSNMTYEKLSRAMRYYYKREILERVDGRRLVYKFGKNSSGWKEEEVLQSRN
# In short: as §1
# CRX = CRX (Homo sapiens, UniProt O43186 1-299); conditions: protein: recombinant; tags: N-terminal GST; dsDNA, one strand shown
# In short: as §1
# ETV1 = ETV1 (Homo sapiens, UniProt P50549 1-477); conditions: protein: recombinant; tags: N-terminal GST; dsDNA, one strand shown
# In short: as §1
# ERF = molecular target: T6, ERF (Homo sapiens, UniProt P50548 1-548); conditions: protein: recombinant; tags: N-terminal GST; dsDNA, one strand shown
# T6 sequence: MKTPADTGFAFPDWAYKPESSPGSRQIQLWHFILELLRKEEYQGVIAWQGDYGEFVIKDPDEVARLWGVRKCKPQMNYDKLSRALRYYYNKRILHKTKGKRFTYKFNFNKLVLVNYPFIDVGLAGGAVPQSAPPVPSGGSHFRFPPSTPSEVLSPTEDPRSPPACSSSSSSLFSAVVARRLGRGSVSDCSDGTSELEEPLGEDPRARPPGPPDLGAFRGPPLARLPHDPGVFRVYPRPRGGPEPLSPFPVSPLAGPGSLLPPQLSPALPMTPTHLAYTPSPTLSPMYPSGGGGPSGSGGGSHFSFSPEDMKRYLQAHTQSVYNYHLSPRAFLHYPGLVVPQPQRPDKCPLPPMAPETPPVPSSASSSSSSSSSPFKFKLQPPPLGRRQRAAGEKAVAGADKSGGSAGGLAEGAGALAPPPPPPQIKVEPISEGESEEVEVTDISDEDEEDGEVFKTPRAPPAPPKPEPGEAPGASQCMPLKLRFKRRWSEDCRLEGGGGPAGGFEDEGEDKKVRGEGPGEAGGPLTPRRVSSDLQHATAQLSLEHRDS
# In short: as §1
# ETV3L = molecular target: T7, ETV3L (Homo sapiens, UniProt Q6ZN32 1-361); conditions: protein: recombinant; tags: N-terminal GST; dsDNA, one strand shown
# T7 sequence: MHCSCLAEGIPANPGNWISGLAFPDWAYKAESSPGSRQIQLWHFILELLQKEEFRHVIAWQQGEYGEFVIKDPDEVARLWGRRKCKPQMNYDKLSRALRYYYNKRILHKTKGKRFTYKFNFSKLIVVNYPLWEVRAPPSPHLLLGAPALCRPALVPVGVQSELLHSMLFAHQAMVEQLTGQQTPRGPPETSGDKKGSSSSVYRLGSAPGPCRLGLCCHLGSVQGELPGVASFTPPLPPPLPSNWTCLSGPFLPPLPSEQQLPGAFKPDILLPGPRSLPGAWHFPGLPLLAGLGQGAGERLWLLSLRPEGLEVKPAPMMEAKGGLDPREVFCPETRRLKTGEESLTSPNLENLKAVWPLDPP
# In short: as §1
# ETS2 = molecular target: T8, ETS2 (Homo sapiens, UniProt P15036 1-469); conditions: protein: recombinant; tags: N-terminal GST; dsDNA, one strand shown
# T8 sequence: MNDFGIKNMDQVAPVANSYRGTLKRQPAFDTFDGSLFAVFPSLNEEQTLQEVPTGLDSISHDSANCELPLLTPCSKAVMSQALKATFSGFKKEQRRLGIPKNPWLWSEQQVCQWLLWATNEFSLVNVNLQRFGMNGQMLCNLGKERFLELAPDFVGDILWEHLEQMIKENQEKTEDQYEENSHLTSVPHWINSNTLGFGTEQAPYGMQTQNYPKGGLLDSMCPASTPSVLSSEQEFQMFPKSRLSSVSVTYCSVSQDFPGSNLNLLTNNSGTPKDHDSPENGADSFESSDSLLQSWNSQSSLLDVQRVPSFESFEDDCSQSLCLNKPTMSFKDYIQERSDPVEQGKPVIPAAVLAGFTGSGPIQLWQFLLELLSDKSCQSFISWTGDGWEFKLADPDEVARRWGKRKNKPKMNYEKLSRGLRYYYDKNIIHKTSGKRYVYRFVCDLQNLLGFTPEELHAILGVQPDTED
# In short: as §1
# SPDEF = molecular target: T9, SPDEF (Homo sapiens, UniProt O95238 1-335); conditions: protein: recombinant; tags: N-terminal GST; dsDNA, one strand shown
# T9 sequence: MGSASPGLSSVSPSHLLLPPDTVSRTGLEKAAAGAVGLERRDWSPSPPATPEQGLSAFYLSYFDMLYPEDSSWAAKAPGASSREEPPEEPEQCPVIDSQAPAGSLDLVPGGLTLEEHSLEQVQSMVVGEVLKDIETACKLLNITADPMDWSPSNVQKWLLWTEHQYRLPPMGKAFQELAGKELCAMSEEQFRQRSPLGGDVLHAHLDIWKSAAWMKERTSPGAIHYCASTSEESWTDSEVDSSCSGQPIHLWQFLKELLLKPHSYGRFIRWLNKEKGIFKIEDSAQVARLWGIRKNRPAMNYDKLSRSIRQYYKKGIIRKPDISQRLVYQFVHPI
# In short: as §1
# ETV7 = molecular target: T10, ETV7 (Homo sapiens, UniProt Q9Y603 1-341); conditions: protein: recombinant; tags: N-terminal GST; dsDNA, one strand shown
# T10 sequence: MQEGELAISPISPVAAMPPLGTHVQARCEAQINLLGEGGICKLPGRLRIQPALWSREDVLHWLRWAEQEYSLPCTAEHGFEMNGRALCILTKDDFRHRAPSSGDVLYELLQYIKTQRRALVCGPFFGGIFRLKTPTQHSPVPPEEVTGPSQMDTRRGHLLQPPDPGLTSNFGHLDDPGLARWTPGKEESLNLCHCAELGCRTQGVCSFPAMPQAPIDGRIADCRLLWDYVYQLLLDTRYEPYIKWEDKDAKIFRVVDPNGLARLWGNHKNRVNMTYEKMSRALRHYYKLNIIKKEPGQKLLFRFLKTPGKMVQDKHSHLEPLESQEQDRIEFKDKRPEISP
# In short: as §1
# ELF5 = molecular target: T11, ELF5 (Homo sapiens, UniProt Q9UKW6-2 1-255); conditions: protein: recombinant; tags: N-terminal GST; dsDNA, one strand shown
# T11 sequence: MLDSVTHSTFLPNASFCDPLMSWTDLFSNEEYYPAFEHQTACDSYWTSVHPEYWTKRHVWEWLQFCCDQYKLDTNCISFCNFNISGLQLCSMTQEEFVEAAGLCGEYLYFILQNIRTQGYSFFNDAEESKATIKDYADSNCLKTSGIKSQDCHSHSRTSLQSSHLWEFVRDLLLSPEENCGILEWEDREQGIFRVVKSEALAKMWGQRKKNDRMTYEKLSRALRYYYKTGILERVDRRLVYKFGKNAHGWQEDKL
# In short: as §1
# ETV3 = molecular target: T12, ETV3 (Homo sapiens, UniProt P41162-2 1-143); conditions: protein: recombinant; tags: N-terminal GST; dsDNA, one strand shown
# T12 sequence: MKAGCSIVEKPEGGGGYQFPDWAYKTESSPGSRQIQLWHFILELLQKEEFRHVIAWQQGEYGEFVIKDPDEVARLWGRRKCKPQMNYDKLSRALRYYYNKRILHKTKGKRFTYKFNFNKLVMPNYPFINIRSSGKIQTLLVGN
# In short: as §1
# ETV6 = ETV6 (Homo sapiens, UniProt P41212 1-452); conditions: protein: recombinant; tags: N-terminal GST; dsDNA, one strand shown
# In short: as §1
# Sequence of HSF1 (Q00613 whole entry): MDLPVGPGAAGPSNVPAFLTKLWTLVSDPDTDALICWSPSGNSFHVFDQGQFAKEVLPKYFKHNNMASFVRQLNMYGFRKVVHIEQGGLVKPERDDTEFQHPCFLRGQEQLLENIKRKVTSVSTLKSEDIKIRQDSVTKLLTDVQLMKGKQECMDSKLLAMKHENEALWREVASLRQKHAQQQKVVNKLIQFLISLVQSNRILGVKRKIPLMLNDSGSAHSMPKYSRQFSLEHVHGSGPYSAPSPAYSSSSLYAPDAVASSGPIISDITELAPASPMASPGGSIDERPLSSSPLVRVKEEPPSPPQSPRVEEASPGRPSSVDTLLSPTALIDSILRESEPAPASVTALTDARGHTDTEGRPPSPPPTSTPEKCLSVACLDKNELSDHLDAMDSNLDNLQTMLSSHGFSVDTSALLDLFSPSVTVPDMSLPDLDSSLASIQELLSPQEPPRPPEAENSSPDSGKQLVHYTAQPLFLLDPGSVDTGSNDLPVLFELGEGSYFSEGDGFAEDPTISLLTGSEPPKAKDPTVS
# Sequence of ETV6 (P41212 whole entry): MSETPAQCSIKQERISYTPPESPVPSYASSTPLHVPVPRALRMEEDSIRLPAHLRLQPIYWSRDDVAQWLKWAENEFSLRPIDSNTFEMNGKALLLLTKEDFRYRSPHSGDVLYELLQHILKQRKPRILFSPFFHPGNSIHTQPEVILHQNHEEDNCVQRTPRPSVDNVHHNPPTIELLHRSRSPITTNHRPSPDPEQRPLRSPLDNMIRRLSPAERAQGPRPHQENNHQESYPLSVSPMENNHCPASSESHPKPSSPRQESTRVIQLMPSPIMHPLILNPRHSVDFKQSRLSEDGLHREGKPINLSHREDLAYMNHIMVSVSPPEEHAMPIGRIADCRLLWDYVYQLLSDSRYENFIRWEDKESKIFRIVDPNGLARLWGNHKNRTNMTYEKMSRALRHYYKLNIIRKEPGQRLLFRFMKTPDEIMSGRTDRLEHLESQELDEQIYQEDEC
# Sequence of ETV1 (P50549 whole entry): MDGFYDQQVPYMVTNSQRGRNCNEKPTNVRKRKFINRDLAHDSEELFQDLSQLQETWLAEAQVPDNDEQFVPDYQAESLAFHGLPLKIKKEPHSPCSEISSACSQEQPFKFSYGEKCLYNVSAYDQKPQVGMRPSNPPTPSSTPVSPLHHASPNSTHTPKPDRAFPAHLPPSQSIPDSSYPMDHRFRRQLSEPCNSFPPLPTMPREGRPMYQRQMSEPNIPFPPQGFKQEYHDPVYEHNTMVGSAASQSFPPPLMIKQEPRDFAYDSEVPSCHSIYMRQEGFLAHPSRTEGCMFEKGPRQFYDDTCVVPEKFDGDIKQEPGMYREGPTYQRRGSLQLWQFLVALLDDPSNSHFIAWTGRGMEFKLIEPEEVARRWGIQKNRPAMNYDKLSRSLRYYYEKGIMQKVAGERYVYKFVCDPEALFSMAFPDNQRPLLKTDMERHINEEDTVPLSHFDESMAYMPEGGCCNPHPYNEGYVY
# Sequence of ETV5 (P41161 whole entry): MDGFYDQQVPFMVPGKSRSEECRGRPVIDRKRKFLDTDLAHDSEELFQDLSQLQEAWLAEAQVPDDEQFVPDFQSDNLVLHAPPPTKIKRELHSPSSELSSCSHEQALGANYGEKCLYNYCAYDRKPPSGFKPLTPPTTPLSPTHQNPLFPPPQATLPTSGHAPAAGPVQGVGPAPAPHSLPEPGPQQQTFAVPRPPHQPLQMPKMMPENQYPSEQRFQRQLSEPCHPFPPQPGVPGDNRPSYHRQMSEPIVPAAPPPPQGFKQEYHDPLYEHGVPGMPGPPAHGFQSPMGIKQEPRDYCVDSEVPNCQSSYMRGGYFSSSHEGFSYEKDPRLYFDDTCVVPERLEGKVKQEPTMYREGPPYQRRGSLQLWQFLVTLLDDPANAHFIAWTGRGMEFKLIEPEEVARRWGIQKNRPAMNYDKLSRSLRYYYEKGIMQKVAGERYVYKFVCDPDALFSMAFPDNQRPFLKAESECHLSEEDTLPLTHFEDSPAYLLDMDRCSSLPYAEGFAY
# Sequence of CRX (O43186 whole entry): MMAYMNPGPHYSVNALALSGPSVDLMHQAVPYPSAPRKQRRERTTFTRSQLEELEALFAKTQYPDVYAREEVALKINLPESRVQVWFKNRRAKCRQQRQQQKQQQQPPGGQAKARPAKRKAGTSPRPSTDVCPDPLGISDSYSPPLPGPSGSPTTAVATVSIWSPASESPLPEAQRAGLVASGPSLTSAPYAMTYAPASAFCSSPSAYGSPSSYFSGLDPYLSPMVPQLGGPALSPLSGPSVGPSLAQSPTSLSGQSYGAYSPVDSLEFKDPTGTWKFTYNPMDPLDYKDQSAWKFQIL
# Sequence of ELF4 (Q99607 whole entry): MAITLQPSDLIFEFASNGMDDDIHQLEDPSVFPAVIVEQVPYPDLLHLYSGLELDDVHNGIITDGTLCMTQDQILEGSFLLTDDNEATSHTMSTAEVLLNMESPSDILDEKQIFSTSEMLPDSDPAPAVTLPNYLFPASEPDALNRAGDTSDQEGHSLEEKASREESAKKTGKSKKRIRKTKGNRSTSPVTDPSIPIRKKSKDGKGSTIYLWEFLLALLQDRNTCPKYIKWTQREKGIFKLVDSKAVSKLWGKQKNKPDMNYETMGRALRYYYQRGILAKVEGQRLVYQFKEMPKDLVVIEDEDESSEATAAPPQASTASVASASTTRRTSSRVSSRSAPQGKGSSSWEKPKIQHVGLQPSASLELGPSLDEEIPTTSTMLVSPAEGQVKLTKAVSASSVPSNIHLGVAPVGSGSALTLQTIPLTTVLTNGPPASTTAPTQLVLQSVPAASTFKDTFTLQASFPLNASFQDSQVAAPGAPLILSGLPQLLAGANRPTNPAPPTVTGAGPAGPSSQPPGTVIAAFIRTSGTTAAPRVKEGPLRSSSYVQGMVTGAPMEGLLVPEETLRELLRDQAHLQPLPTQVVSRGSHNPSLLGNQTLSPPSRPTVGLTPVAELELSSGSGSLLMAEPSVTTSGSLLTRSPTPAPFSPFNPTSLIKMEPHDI
sequence,measurement,setting,value
TCGATC,binding signal,FEV,"1.09 fold enrichment (6-mer frequency, TF over GST control)"
same,binding signal,ETV5,"1.19 fold enrichment (6-mer frequency, TF over GST control)"
same,binding signal,HSF1,"1.54 fold enrichment (6-mer frequency, TF over GST control)"
same,binding signal,SPIC,"1.1 fold enrichment (6-mer frequency, TF over GST control)"
same,binding signal,ELF4,"1.14 fold enrichment (6-mer frequency, TF over GST control)"
same,binding signal,ELK4,"1.15 fold enrichment (6-mer frequency, TF over GST control)"
same,binding signal,ETV2,"1.06 fold enrichment (6-mer frequency, TF over GST control)"
same,binding signal,ELF3,"1.17 fold enrichment (6-mer frequency, TF over GST control)"
same,binding signal,CRX,"1.23 fold enrichment (6-mer frequency, TF over GST control)"
same,binding signal,ETV1,"1.16 fold enrichment (6-mer frequency, TF over GST control)"
same,binding signal,ERF,"1.12 fold enrichment (6-mer frequency, TF over GST control)"
same,binding signal,ETV3L,"1.2 fold enrichment (6-mer frequency, TF over GST control)"
same,binding signal,ETS2,"1.15 fold enrichment (6-mer frequency, TF over GST control)"
same,binding signal,SPDEF,"1.09 fold enrichment (6-mer frequency, TF over GST control)"
same,binding signal,ETV7,"1.17 fold enrichment (6-mer frequency, TF over GST control)"
same,binding signal,ELF5,"1.11 fold enrichment (6-mer frequency, TF over GST control)"
same,binding signal,ETV3,"1.18 fold enrichment (6-mer frequency, TF over GST control)"
same,binding signal,ETV6,"1.11 fold enrichment (6-mer frequency, TF over GST control)"
